This note sets out measurements from PubChem BioAssay (Tox21).

Molecules are shown by their SMILES. Values without a mark were called inactive. Records with an inconclusive call do not appear. Activity calls are given as the source filed them. Unless noted, calls follow the shape of the dose curve; as a rule, active = well fitted curve in the direction sought with a large enough effect in the repeat runs; inconclusive = weak or mixed curves; inactive = no such curve, though single readings can be large; an effect the other way counts as inactive or inconclusive.

A short description of assay [1]: qHTS assay to identify small molecule agonists of the estrogen receptor alpha (ER-alpha) signaling pathway in the presence of an antagonist - cell viability counter screen (AID 1259386).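 Also: series mostly up to about 92 µM; cells exposed to compounds for 22 h at 37 °C before the viability read; nearly all actives have a fitted effect of over 30% in size.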 The method, boiled down: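 Cytotoxicity was measured in parallel with the ERE-luciferase agonist screen, in the same wells. The cells were VM7Luc4E2, which endogenously express ER-alpha, and treatment was with compounds plus 10.0nM ICI-182,780 for 22hr.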
A general note: Quantitative high-throughput screening tests each substance at several concentrations.

For assay [2], the target named is Progesterone receptor (Homo sapiens) (UniProt P06401). The experiment in a line: qHTS assay to identify small molecule agonists of the progesterone receptor (PR) signaling pathway (AID 1346784; calls by dose curve; also: nearly all actives have a fitted effect of over 30% in size). The method, boiled down: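 Seed PR-UAS-bla HEK 293T cells (2% charcoal-stripped FBS), incubate 6 hr at 37C; add compounds in DMSO, 16 hr at 37C; add LiveBLAzer B/G substrate, 2 hr RT; read fluorescence intensity.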
Chain of Progesterone receptor (Homo sapiens) (P06401 whole entry, looked up): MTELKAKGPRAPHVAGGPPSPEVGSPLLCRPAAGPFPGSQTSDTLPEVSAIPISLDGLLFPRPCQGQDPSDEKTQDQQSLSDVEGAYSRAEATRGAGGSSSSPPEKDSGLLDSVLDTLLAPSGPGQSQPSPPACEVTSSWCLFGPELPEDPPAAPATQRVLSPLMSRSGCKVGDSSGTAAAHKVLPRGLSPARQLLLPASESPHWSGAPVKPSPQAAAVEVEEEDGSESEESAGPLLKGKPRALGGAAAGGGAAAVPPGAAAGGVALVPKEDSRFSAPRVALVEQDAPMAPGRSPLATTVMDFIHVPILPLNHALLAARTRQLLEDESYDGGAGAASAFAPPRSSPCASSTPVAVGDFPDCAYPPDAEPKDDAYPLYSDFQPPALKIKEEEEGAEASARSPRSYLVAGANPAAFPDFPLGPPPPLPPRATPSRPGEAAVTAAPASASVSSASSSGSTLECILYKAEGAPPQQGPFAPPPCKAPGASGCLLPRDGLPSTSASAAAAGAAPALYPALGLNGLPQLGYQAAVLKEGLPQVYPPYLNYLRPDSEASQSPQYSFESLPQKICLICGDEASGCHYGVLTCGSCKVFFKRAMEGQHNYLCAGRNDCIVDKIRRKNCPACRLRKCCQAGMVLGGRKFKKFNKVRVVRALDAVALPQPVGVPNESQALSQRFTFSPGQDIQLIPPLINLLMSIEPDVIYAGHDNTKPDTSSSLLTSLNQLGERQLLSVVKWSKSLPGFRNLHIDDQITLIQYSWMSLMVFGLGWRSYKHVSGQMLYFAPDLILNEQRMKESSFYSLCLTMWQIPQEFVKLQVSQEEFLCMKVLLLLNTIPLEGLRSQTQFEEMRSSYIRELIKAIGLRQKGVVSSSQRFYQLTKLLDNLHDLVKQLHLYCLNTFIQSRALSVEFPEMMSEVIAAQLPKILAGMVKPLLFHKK

The target is the same in assay [3]. The assay is described as follows: qHTS assay to identify small molecule antagonists of the progesterone receptor (PR) signaling pathway (AID 1346795; active = well fitted inhibition curve with a large enough effect in the signal ratio in the repeat runs, not every such curve was filed as active; the % refers to the signal ratio). A digest of the protocol:
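Screening used a GripTite HEK293T line with PR-responsive UAS-beta-lactamase. Cells were challenged with compound in the presence of 1 nM R5020 final for 16 hr at 37C; B/G FRET substrate, 2 hr room temperature, fluorescence.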

A short description of assay [4]: qHTS assay to identify small molecule antagonists of the progesterone receptor (PR) signaling pathway - cell viability counter screen (AID 1346798). Also: series mostly up to about 92 µM; nearly all actives have a fitted effect of over 50% in size. A digest of the protocol:
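Measures cytotoxicity in parallel with the PR antagonist reporter read: HEK293T PR-UAS-bla cells get compound and R5020 for 16 hr, and remaining viable cells are quantified by CellTiter-Glo luminescence.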

Assay [5] is described as follows: qHTS assay to identify small molecule agonists of the progesterone receptor (PR) signaling pathway - cell viability counter screen (AID 1346799; calls by dose curve; also: nearly all actives have a fitted effect of over 45% in size). The method, boiled down:
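Using the same plates as the PR reporter screen, HEK293T PR-UAS-bla cells received compounds for 16 hr at 37C and were then lysed with CellTiter-Glo; luminescence was read 30 min later at room temperature.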

Assay [6] can be described thus: qHTS assay to identify small molecule antagonists of the TGF-beta/Smad signaling pathway - cell viability counter screen (AID 1346824). Also: nearly all actives have a fitted effect of over 50% in size. A digest of the protocol:
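SBE-bla HEK 293T cells were plated overnight at 37 C, then given compounds in DMSO plus TGF-beta1 (added as 0.25 ng/mL solution) for 5 hr. After the bla read, CellTiter-Glo was added to the same wells and luminescence read after 30 min at room temperature.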

A short description of assay [7]: qHTS assay to identify small molecule agonists of the TGF-beta/Smad signaling pathway - cell viability counter screen (AID 1346829). Also: top concentration of the series differs between compounds; nearly all actives have a fitted effect of over 45% in size. A digest of the protocol:
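Luminescence from CellTiter-Glo, read after a 30 min room-temperature incubation, gives cell viability of SBE-bla HEK 293T cells treated 5 hr with compounds at 37 C.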

Assay [8] can be described thus: qHTS assay to identify small molecule agonists of the TGF-beta/Smad signaling pathway (AID 1346859; active = well fitted activation curve with a large enough effect in the signal ratio in the repeat runs, not every such curve was filed as active; the % refers to the signal ratio; also: series mostly up to about 77 µM). A digest of the protocol:
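Beta-lactamase reporter activity downstream of Smad binding elements was measured in stably transfected HEK 293T cells; compounds were incubated for 5 hr, substrate for 2 hr at room temperature.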

Assay [9] in a line: Human pregnane X receptor (PXR) small molecule agonists, qHTS cell viability counter screen (AID 1346977). Also: nearly all actives have a fitted effect of over 50% in size. The method, boiled down:
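After a 5hr pre-incubation, PXR-Luc HepG2 cells received compounds plus positive control in DMSO and were kept 24hr at 37C. Cell viability was quantified by fluorescence from CellTiter-Fluor added for the final hour.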

A short description of assay [10]: Caspase-3/7 induction in HepG2 cells by small molecules, qHTS assay (AID 1346978). Also: nearly all actives have a fitted effect of over 15% in size. The method, boiled down: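 Wild-type HepG2 cells (2,000/well) were settled 5 h at 37 C, 5% CO2, then exposed to compounds in DMSO for 17 h. Caspase-3/7 activity was read by luminescence 30 min after adding Caspase-Glo 3/7 reagent at room temperature.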
Assay [11] in a line: Caspase-3/7 induction in CHO-K1 cells by small molecules, qHTS cell viability counter screen (AID 1346979). Also: nearly all actives have a fitted effect of over 35% in size. The method, boiled down:
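Multiplexed with Caspase-Glo 3/7 in CHO-K1 cells, this counter screen added CellTiter-Fluor after 16hr of compound exposure and recorded fluorescence 1hr later.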

A short description of assay [12]: Caspase-3/7 induction in CHO-K1 cells by small molecules, qHTS assay (AID 1346980). Also: nearly all actives have a fitted effect of over 15% in size. A digest of the protocol: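 Wild-type cells were seeded at 1,500 per well and settled 5 hr at 37 C, 5% CO2, then exposed to DMSO-dissolved compounds for 17 hr. Caspase-Glo 3/7 reagent was added, and luminescence was read after 30min at room temperature.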
The target of assay [13] is Nuclear receptor subfamily 1 group I member 2 (Homo sapiens) (UniProt O75469). The assay is described as follows: Human pregnane X receptor (PXR) small molecule agonists, qHTS assay (AID 1346982). Also: nearly all actives have a fitted effect of over 35% in size. Also: potency is read from the fitted curve at half-maximal effect. A digest of the protocol: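 Cells: HepG2 stably carrying PXR-Luc. Medium held 5% charcoal-stripped FBS. Compounds in DMSO added after 5 hr plating, incubated 24 hr, then luminescence quantified with ONE-Glo.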
Chain of Nuclear receptor subfamily 1 group I member 2 (Homo sapiens) (O75469 whole entry, looked up): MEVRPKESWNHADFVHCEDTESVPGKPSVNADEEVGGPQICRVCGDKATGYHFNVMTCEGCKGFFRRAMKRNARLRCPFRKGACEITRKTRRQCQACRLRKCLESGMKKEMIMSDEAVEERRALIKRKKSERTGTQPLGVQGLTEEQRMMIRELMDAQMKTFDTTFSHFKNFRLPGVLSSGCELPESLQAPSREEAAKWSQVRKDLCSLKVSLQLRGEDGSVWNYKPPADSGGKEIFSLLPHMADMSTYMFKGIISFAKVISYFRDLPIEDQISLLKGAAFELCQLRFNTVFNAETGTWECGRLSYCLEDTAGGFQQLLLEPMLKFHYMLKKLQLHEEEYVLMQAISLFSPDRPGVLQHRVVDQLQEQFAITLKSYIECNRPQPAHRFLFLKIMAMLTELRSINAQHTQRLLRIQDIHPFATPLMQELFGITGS

Assay [14] addresses Acetylcholinesterase (Homo sapiens) (UniProt P22303). The assay is described as follows: Acetylcholinesterase (AChE) small molecule antagonists: colormetric cell-based qHTS assay (AID 1347395; calls by dose curve; also: nearly all actives have a fitted effect of over 30% in size). The method, boiled down: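 In this cell-based qHTS, attached SH-SY5Y cells were treated with test chemicals for 30 min, after which acetylthiocholine hydrolysis was followed by DTNB colour development over 90 min at 37 C.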

The target of assay [15] is Thyrotropin-releasing hormone receptor (Homo sapiens) (UniProt P34981). The experiment in a line: qHTS assay to identify small molecule antagonists of the thyrotropin-releasing hormone receptor (TRHR) signaling pathway (AID 1346877; active = well fitted inhibition curve with a large enough effect in the repeat runs, not every such curve was filed as active; also: series mostly up to about 51 µM). A digest of the protocol:
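Antagonism is measured as suppression of the calcium response to 1 nM TRH in TRHR-HEK293 cells that have been dye-loaded for 2 h at 37 °C after overnight plating. Each compound is tested at 15 concentrations in triplicate.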

The target is the same in assay [16]. The assay is described as follows: qHTS assay to identify small molecule agonists of the thyrotropin-releasing hormone receptor (TRHR) signaling pathway (AID 1346891; calls by dose curve;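 also: HEK293 cells expressing TRHR with calcium dye readout; series mostly up to about 58 µM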). A digest of the protocol:
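Overnight-plated (18 h, 37 °C, 5% CO2) TRHR-Hek293 cells; 2 h calcium dye at 37 °C; compound in DMSO; 3-min kinetic fluorescence read.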

Assay [17] can be described thus: Caspase-3/7 induction in HepG2 cells by small molecules, qHTS cell viability counter screen (AID 1346981). Also: series mostly up to about 92 µM; nearly all actives have a fitted effect of over 30% in size. The method, boiled down:
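Cell viability is measured as a cytotoxicity counter screen alongside the Caspase-Glo 3/7 readout in identical wells. Wild-type HepG2 cells are treated with test compounds for 16 hr at 37 C before CellTiter-Fluor addition and a 1-hr incubation.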

Assay [18] addresses Nuclear receptor subfamily 1 group I member 2 (Rattus norvegicus) (UniProt Q9R1A7). The assay is described as follows: Rat pregnane X receptor (rPXR) activation by small molecules, qHTS assay (AID 1346983). Also: nearly all actives have a fitted effect of over 20% in size. Particulars: rPXR luciferase reporter cells, One-Glo luminescence, 24 h; stronger effect = higher value. The method, boiled down:
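Cell-based rPXR luciferase reporter assay, 2,000 cells per well, rested 5hr at 37 C before compound addition in DMSO, then 24 hr at 37 C. One-Glo reagent was added and luminescence read after 30 min at room temperature.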

Assay [19] deals with Nuclear receptor subfamily 1 group I member 2 (Homo sapiens) (UniProt O75469). The assay is described as follows: CYP3A4 induction through human pregnane X receptor (PXR) by small molecules, qHTS assay (AID 1346984). Also: nearly all actives have a fitted effect of over 40% in size. The method, boiled down: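 Quantitative HTS in DPX-2 cells, i.e. HepG2 transfected with PXR response element and CYP3A4-promoter luciferase. Compounds in DMSO incubated 24hr at 37C; then P450-Glo CYP3A4 substrate, 3uM final, 3hr; One-Glo luminescence.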

Assay [20] has the same target. The experiment in a line: Human pregnane X receptor (PXR) activation by small molecules, qHTS assay (AID 1346985). Also: nearly all actives have a fitted effect of over 40% in size. A digest of the protocol: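 DPX-2 cells (HepG2 co-transfected with a PXR response element and a CYP3A4-promoter luciferase construct) were seeded at 2,000 per well, rested 5 hr at 37C, then exposed to DMSO-dissolved compounds for 24 hr. Activation was read as luciferase luminescence.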
% is scaled to controls: 0 for no effect and ±100 for the full control effect.

Chain of Acetylcholinesterase (Homo sapiens) (P22303 whole entry, looked up): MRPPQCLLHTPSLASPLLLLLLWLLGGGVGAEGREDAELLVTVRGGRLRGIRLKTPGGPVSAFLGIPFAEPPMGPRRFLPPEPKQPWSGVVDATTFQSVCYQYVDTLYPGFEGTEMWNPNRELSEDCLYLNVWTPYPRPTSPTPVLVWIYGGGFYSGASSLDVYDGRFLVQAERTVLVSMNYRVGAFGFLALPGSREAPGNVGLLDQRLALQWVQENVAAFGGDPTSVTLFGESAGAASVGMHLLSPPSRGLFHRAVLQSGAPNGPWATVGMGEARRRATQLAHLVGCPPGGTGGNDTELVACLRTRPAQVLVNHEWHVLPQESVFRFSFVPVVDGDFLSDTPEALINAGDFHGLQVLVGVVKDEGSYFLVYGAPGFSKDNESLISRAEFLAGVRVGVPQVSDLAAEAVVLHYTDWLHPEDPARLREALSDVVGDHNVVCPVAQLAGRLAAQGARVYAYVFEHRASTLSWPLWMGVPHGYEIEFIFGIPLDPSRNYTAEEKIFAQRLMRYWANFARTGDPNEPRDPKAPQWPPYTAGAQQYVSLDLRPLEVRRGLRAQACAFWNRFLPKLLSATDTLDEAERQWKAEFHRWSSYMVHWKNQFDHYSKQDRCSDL
Chain of Thyrotropin-releasing hormone receptor (Homo sapiens) (P34981 whole entry, looked up): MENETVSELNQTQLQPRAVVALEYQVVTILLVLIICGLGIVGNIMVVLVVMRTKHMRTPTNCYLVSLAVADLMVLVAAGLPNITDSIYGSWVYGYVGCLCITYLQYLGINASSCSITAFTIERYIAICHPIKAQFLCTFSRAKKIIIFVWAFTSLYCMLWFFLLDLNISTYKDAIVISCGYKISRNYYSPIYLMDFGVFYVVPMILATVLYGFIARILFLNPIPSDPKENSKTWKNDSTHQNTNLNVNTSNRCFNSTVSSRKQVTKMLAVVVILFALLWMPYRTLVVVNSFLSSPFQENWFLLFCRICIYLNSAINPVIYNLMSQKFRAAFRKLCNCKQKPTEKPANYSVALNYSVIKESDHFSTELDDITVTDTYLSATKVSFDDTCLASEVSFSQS
Chain of Nuclear receptor subfamily 1 group I member 2 (Rattus norvegicus) (Q9R1A7 whole entry, looked up): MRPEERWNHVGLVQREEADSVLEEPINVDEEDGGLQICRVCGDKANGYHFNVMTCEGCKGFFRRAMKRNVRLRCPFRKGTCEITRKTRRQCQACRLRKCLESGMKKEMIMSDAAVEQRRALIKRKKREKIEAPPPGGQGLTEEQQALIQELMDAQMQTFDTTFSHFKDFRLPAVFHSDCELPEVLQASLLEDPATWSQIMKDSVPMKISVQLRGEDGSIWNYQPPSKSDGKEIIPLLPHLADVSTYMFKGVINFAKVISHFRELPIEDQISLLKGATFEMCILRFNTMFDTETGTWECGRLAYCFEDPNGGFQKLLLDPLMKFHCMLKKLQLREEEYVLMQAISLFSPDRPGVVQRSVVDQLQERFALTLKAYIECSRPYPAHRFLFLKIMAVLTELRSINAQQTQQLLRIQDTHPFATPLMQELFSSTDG

Turning to `C#CC(O)(C=CCl)CC` (stereo not given), the Potency entry in assay [1], in [2], in assay [3], in [4], in assay [5] and in assay [6] was “inactive” in each case. For the same molecule, the Potency entry in assay [7], in [9], in [10], in assay [11], in assay [12] and in [13] was “inactive” each time. The Potency result in [14] was “inactive”. For the same molecule, in assay [8], the outcome was inactive.

With `COc1ccccc1N1CCNCC1`, the Potency result in assay [1], in [2], in assay [3], in assay [4], in assay [5] and in [6] was “inactive” in each case. For the same molecule, the Potency entry in [15], in [9], in [10], in assay [11], in [17] and in assay [13] was “inactive” in each case. Besides, in [20], the Potency entry is “inactive”. Besides, the molecule was called inactive in assay [8], in assay [16] and in assay [19]. Besides, the max activation in assay [18] was -3.01%.

With `CCOP(=O)(O)C(N)=O`, the Potency entry in assay [1], in assay [2], in [3], in [4], in [5] and in [7] was “inactive” throughout. The Potency entry in [15], in assay [9], in assay [10], in [11], in assay [17] and in [13] was “inactive” in each case. Further, in assay [14], the Potency entry was “inactive”. Further, the call in [8] was inactive.

As to `O=C(O)C(Cl)(Cl)Br`, the Potency result in assay [1], in assay [2], in assay [3], in assay [4], in assay [5] and in assay [6] was “inactive” each time. Further, the Potency entry in assay [7], in [15], in [9], in assay [10], in assay [12] and in [17] was “inactive” each time. Further, the Potency entry in assay [13] and in assay [14] was “inactive” each time. The outcome in [8] and in assay [16] was inactive.

On to `Cc1cnc(C2=NC(C)(C(C)C)C(=O)N2)c(C(=O)O)c1` (stereo not given), for which the Potency entry in assay [1], in assay [2], in assay [3], in [4], in assay [5] and in assay [6] was “inactive” throughout. Further, the Potency result in [7], in assay [15], in assay [9], in assay [10], in assay [17] and in assay [13] was “inactive” in each case. For the same molecule, the Potency result in [14] is “inactive”. In addition, the call in assay [8] and in assay [16] was inactive.

Take `CCCCCCCCCCCCCCCl`: the Potency result in [1], in [2], in assay [3], in assay [4], in assay [5] and in [6] was “inactive” throughout. Besides, the Potency result in assay [7], in assay [15], in assay [9], in [10], in assay [11] and in assay [12] was “inactive” each time. The Potency entry in [17] and in [14] was “inactive” each time. Besides, the outcome in assay [8] and in assay [16] was inactive. In addition, the Potency in assay [13] is 61.4 µM (active).

In the case of `COc1cc(CC#N)cc(OC)c1OC`, the Potency entry in assay [1], in [2], in assay [3], in [4], in assay [5] and in assay [7] was “inactive” each time. Moreover, the Potency entry in assay [15], in assay [9], in [10], in assay [11], in assay [13] and in [14] was “inactive” throughout. In addition, the molecule was called inactive in assay [8] and in assay [16].

Turning to `C[C@H](N)[C@H](O)c1ccc(O)c(O)c1`, the Potency entry in assay [1], in assay [2], in assay [3], in assay [4], in assay [5] and in assay [7] was “inactive” throughout. Moreover, the Potency result in assay [15], in assay [9], in assay [10], in assay [12], in [17] and in assay [13] was “inactive” throughout. Further, the Potency result in assay [20] and in assay [14] was “inactive” in each case. Also, the result in assay [8], in assay [16] and in [19] was inactive. Moreover, the max activation in assay [18] was -1.11%.
